Laboratory results reported in paper PMC5540273 (PLoS ONE, 2017).

What was measured:
Details in all cases: concentration: 1 μM,replicates: in singlicate; n = 1
RIOK1 = test system: RIOK1
RIOK2 = test system: RIOK2
RIOK3 = test system: RIOK3
RIPK1 = test system: RIPK1
RIPK2 = test system: RIPK2
RIPK4 = test system: RIPK4
RIPK5 = test system: RIPK5
ROCK1 = test system: ROCK1
ROCK2 = test system: ROCK2
ROS1 = test system: ROS1
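Further: KINOMEscan kinase panel screen.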

| SMILES | %Inh (RIOK1) [%] | %Inh (RIOK2) [%] | %Inh (RIOK3) [%] | %Inh (RIPK1) [%] | %Inh (RIPK2) [%] | %Inh (RIPK4) [%] | %Inh (RIPK5) [%] | %Inh (ROCK1) [%] | %Inh (ROCK2) [%] | %Inh (ROS1) [%] |
| --- | --- | --- | --- | --- | --- | --- | --- | --- | --- | --- |
| O=C(NCCNc1ccnc(NCc2ccc(F)cc2)n1)c1cc2ccccc2s1 [GSK1379944] | 28 | 0 | 17 | 0 | 73 | 5 | 0 | 0 | 0 | 7 |
| CN(C)CCOc1ccc(-c2cc(-c3c[nH]nc3-c3ccccn3)ccn2)cc1 [GW835314] | 0 | 2 | 8 | 0 | 78 | 16 | 14 | 9 | 18 | 21 |
| CCN(CC)CCCCNc1ncc2cc(-c3c(Cl)cccc3Cl)c(NC(=O)NC(C)(C)C)nc2n1 | 0 | 6 | 0 | 17 | 54 | 0 | 26 | 0 | 9 | 43 |
| Cc1n[nH]c2ccc(-c3cc(OC[C@@H](N)Cc4ccccc4)cnc3-c3ccoc3)cc12.O=C(O)C(F)(F)F.O=C(O)C(F)(F)F [GSK507358] | 93 | 0 | 72 | 0 | 0 | 0 | 0 | 31 | 33 | 0 |
| CCn1c(-c2nonc2N)nc2c(C#CC(C)(C)O)nc(OCCN)cc21.Cl.Cl [GSK902056] | 0 | 8 | 0 | 0 | 0 | 0 | 4 | 18 | 0 | 2 |
| Cl.Cl.NC[C@H](Cc1ccc(C(F)(F)F)cc1)NC(=O)c1cc(Br)c(-c2ccnc3[nH]ccc23)s1 [GSK1487252] | 35 | 0 | 12 | 0 | 0 | 19 | 0 | 98.2 | 99.5 | 44 |
| CNC(=O)c1ccccc1Sc1ccc2c(/C=C/c3ccccn3)n[nH]c2c1 | 2 | 0 | 0 | 12 | 22 | 0 | 11 | 5 | 17 | 45 |
| COc1ccc(C[C@@H](CN)NC(=O)c2cc(Br)c(-c3ccnc4[nH]ccc34)s2)cc1.Cl.Cl [GSK1389063] | 89 | 49 | 80 | 0 | 4 | 36 | 28 | 100 | 95.2 | 59 |
| Cc1cc(C(=O)Nc2ccc(Oc3ccc4nc(NC(=O)C5CC5)cn4n3)cc2)nn1-c1ccccc1 | 17 | 0 | 41 | 0 | 24 | 0 | 0 | 0 | 0 | 0 |
| NC(=O)c1cc(-c2ccccc2)cc2c(C3CCNCC3)c[nH]c12 [GSK301362] | 79 | 20 | 64 | 0 | 7 | 19 | 0 | 40 | 19 | 23 |
| O=C(NCCCN1CCOC1=O)c1cnc(NCc2cc(Cl)ccc2Cl)nc1NC1CCCC1 | 0 | 0 | 6 | 1 | 0 | 11 | 0 | 0 | 0 | 18 |
| CC(C)Nc1cc(-c2ccc3c(N)n[nH]c3c2)nc(N)n1 [GSK2221681] | 94.1 | 19 | 66 | 0 | 0 | 66 | 0 | 7 | 41 | 5 |
| C=CC(=O)Nc1cc2c(Nc3ccc(F)c(Cl)c3)ncnc2cc1OCCCN1CCOCC1 [GW781483] | 54 | 10 | 46 | 8 | 53 | 26 | 4 | 42 | 0 | 4 |
| Cc1cc2cn[nH]c2cc1-c1cccc2c(N)c(C(N)=O)nnc12 | 100 | 77 | 73 | 0 | 4 | 84 | 74 | 70 | 68 | 80 |
| CN(C)CC(O)COc1ccc(Nc2nccc(-c3cnn4nc(N5CCOCC5)ccc34)n2)cc1 (stereo not drawn) [GW767488] | 96.6 | 98.2 | 98.2 | 46 | 0 | 55 | 65 | 93.8 | 97.9 | 48 |
| C[C@@H](Oc1cc(-c2cnn(C3CCNCC3)c2)cnc1N)c1c(Cl)ccc(F)c1Cl | 39 | 0 | 50 | 6 | 32 | 34 | 80 | 5 | 20 | – |
| C[C@H]1Oc2cc(cnc2N)-c2c(nn(C)c2C#N)CN(C)C(=O)c2ccc(F)cc21 | 0 | 0 | 0 | 12 | 0 | 0 | 89 | 0 | 0 | 98.5 |
| Cc1ccc(-n2nc(C(C)(C)C)cc2NC(=O)Nc2ccc(OCCN3CCOCC3)c3ccccc23)cc1 [GW839464] | 54 | 0 | 8 | 29 | 0 | 0 | 0 | 0 | 0 | 0 |
| CCN(CC)CCOc1ccc(Nc2ncc3cc(-c4c(Cl)cccc4Cl)c(=O)n(C)c3n2)cc1 [SB-601273] | 35 | 29 | 92.3 | 100 | 99.7 | 18 | 44 | 25 | 50 | 50 |
| Cl.Oc1cc(-c2nc(-c3ccccc3)[nH]c2-c2ccncc2)ccc1Cl [SB-386023] | 0 | 5 | 0 | 0 | 78 | 17 | 21 | 1 | 6 | 19 |
| C[C@@H]1CCN(C(=O)CC#N)C[C@@H]1N(C)c1ncnc2[nH]ccc12 | 0 | 0 | 37 | 0 | 0 | 0 | 0 | – | 46 | 6 |
| Cl.Cl.Nc1nc(-c2ccc3c(N)n[nH]c3c2)cc(N2CCCC(NC(=O)c3ccccc3)C2)n1 (stereo not drawn) [GSK2286775] | 96.5 | 9 | 99.3 | 4 | 8 | 39 | 5 | 2 | 30 | 0 |
| Cc1ccc2c(-c3ccncc3)c(-c3ccc(F)cc3)nn2c1.Cl [GW461484] | 0 | 0 | 19 | 0 | 55 | 0 | 0 | 14 | 5 | 0 |
| Cl.Cl.NC[C@H](CC1CCCCC1)NC(=O)c1cc(Br)c(-c2ccnc3[nH]ccc23)s1 [GSK1581427] | 100 | 66 | 80 | 0 | 0 | 20 | 5 | 100 | 99.1 | 17 |
| Cc1occc1-c1nc(N)c(OC[C@@H](N)Cc2c[nH]c3ccccc23)cc1-c1cc2c(C)n[nH]c2cn1 [GSK1660450] | 87 | 16 | 59 | 0 | 10 | 4 | 0 | 93.7 | 82 | 4 |
| Nc1nc(Nc2ccccc2)cc(-c2ccc3c(N)n[nH]c3c2)n1 [GSK2225749] | 98.5 | 54 | 76 | 0 | 0 | 44 | 0 | – | 45 | 0 |
| CC(C)N1C(=O)Cc2cc(Nc3ncc(C(F)(F)F)c(NCc4cccc(S(C)(=O)=O)c4)n3)ccc21 | 46 | 21 | 88 | 0 | 4 | 42 | 43 | 3 | 0 | 59 |
